From PubChem BioAssay (EPA / NIEHS)
Records with an inconclusive call do not appear. Activity calls are given as the source filed them. Rule for the calls, unless noted: active = hit-call score of the fitted dose curve at least 0.9, where 1 is the maximum; inconclusive = response in the unintended direction; inactive = score below 0.9.

Key:
[1] = IUF_NPC2-5_cytotoxicity_120hr: Cytotoxicity Assessment at 120 hours in the Leibniz Research Institute for Environmental Medicine (IUF) Neural Progenitor Cell Migration and Differentiation Assay (NPC2-5) (AID 2284307)
Summary of the method: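 Human fetal (GW 16-19) neural progenitor spheres (0.3 mm) plated on poly-D-lysine/laminin in N2 differentiation medium, exposed 120 h with half-medium renewal at day 3; 7 concentrations plus solvent control, DMSO ≤0.1%. LDH release in supernatant read by resorufin fluorescence.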

[2] = IUF_NPC2-5_cell_number_120hr: Cell Number Assessment at 120 hours in the Leibniz Research Institute for Environmental Medicine (IUF) Neural Progenitor Cell Migration and Differentiation Assay (NPC2-5) (AID 2284308; active = hit-call score of the fitted dose curve at least 0.9, where 1 is the maximum; inactive = score below 0.9;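 note: count of Hoechst-stained nuclei in migration zone around plated human neural progenitor spheres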)
Summary of the method: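 Human fetal neural progenitor spheres (0.3 mm) plated on poly-D-lysine/laminin in N2 differentiation medium, exposed five days across 7 concentrations with half-medium refresh at day 3. Hoechst-positive nuclei counted in migration area at 120 h, relative to DMSO.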

[3] = IUF_NPC2-5_viability_120hr: Viability Assessment at 120 hours in the Leibniz Research Institute for Environmental Medicine (IUF) Neural Progenitor Cell Migration and Differentiation Assay (NPC2-5) (AID 2284312; active = hit-call score of the fitted dose curve at least 0.9, where 1 is the maximum; inactive = score below 0.9)
Summary of the method: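 Alamar blue resorufin fluorescence read after 5 days of differentiation, with compound present from day 0 and replenished at day 3. Primary hNPC spheres on laminin-coated plates, 37C; seven concentrations plus solvent control, fitted against DMSO.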

[4] = IUF_NPC1_cytotoxicity_72hr: Cytotoxicity Assessment at 72 hours in the Leibniz Research Institute for Environmental Medicine (IUF) Neural Progenitor Cell Proliferation Assay (NPC1) (AID 2284332);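 note: rising LDH signal means more cytotoxicity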
Summary of the method: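 LDH in supernatant, resazurin→resorufin fluorescence (RFU), 72 h exposure, no re-dosing. Cells: primary hNPC spheres, one per well, EGF+FGF medium, 37C/5% CO2, pH 7.2-7.6. Fit: positive direction vs baseline and dynamic range.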

[5] = TAMU_PeakParms_SingleDonor1434_Asystole: Texas A&M University (TAMU) 1.5-hr Human Induced Pluripotent Stem Cell (iPSC)-derived Cardiomyocytes Calcium (Ca+2) Flux Assay for Cardiotoxicity: Asystole (quiescence of beating) (AID 2284328)
Summary of the method: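 Average Ca2+-flux peak frequency (beats/s) was recorded in single-donor iPSC-derived cardiomyocytes after 90 min exposure (0.2–100 uM final, 0.5% DMSO). Asystole POD set as EC95 against DMSO, no preprocessing.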

Measured: outcome

CC1(C)S[C@@H]2[C@H](NC(=O)COc3ccccc3)C(=O)N2[C@H]1C(=O)O
not listed: [5]
inactive: all other assays above

Nc1ncn([C@@H]2O[C@H](CO)[C@@H](O)[C@H]2O)c(=O)n1
not listed: [5]
inactive: all other assays above

O=C(O)CCCC[C@@H]1SC[C@@H]2NC(=O)N[C@@H]21
inactive: [5]
